# In PubChem BioAssay AID651965 (National Center for Advancing Translational Sciences (NCATS), 2013):
# Screen size: about 340,000 compounds; about 6,400 (1.9%) were called active. Roughly 4% stayed inconclusive and do not appear here. This is one part of a sample in which actives are shown more often than they occur. Values without a mark were called inactive. The call rests on the fitted dose curve; in most records, active means well fitted falling curve with a large enough effect; inconclusive means small, poorly fitted or top-dose-only effect; inactive means no such curve, though single readings can be large or run the other way.
# Molecular target: ATP-dependent Clp protease proteolytic subunit (Bacillus subtilis (strain 168)) (UniProt P80244)
# Experiment: qHTS Assay for Activators of ClpP; further: the source files actives as falling curves though it sought activators and does not explain the sign; nearly all actives have a fitted effect of over 65% in size
# Conditions: purified B. subtilis ClpP, FRET peptide cleavage, 20 min; series mostly up to 57.5 µM; activity change, negative = active: at the top concentration
# Source text: The Clp protease proteolytic subunit (ClpP) is the core unit of the Clp complex belonging to the peptidase family S14 that hydrolyzes protein into small peptides in the presence of ATP and magnesium. It is ubiquitously expressed and is the major protease in bacteria. […] Unlike common antibiotics that simply interfere with the essential enzyme activity, ADEP binding activates the ClpP core in the absence of the regulatory Clp-ATPases leading to uncontrolled proteolysis and eventually cell death. Activators binding to the docking site on ClpP can also block formation of the ClpXP and ClpA/C-P holoenzyme complexes interfering with the normal biological functions of ClpP and thus have the potential to become new anti-microbials.
# To identify activators of ClpP, a FRET based quenching reversal assay was developed using a purified B. subtilis ClpP and a decapeptide substrate (FRET-FV). The FRET-FV is tagged with a fluorescent molecule amino benzoic acid (donor) at the N-terminus and a nitrotyrosine quencher (acceptor) at the C-terminus. FRET-FV cleaves upon activation of ClpP with ADEP treatement and reverses the quenching effect of the nitrotyrosine causing an increase in fluorescence emission signal at 430nm. This assay was used to screen the Molecular Libraries Small Molecule Repository (MLSMR).
# NIH Molecular Libraries Probe Production Centers Network [MLPCN]
# NIH Chemical Genomics Center [NCGC]
# Assay Submitter (PI): Michael Maurizi, National Cancer Institute
# Two and a half microL/well of purified enzyme solution (final concentrations 10 microg/mL B. subtilis ClpP in 100 mM Tris/HCl pH8, 100 mM KCl, 0.05% low protease BSA, 2.5% glycerol, 0.01% Tween-20 buffer) was dispensed into 1536-well assay plates (Greiner, black solid, medium-binding plates) with Aurora Discovery BioRAPTR Flying Reagent Dispenser (FRD, Beckton-Dickenson). Compound solution (23 nL) was transferred to the assay plate using Kalypsys pin tool equipped with a 1536-pin tool. […] FRET signals at time 0 and after 20 min room temperature incubation were obtained using the PerkinElmer Envision plate reader with 320nm excitation and 430nm emission filters. Delta FRET value (Time 20 - Time 0) was calculated and normalized to the delta FRET value of positive control ADEP (5.8 microM final concentration) and negative control DMSO and no enzyme wells.
SMILES,"activity change, negative = active",Potency
CCN1CCN(C(=O)Cn2nc(C)n3c(cc4c(OC)cccc43)c2=O)CC1,3.98%,–
O=C(NCc1cccnc1)c1cc(C2CCCN(C(=O)C3CCCCC3)C2)on1 (stereo not given),-0.544%,–
C/C(CC(=O)Nc1ccc(N(C)C)cc1)=N\NC(=O)c1ccccc1F,-2.45%,–
Cc1ccc2nc(-c3ccc(SCC(=O)Nc4cc(C)on4)nc3)[nH]c2c1,–,31.6 µM (active)
COc1cccc(N(CC(=O)Nc2cccc(F)c2)S(C)(=O)=O)c1,-0.426%,–
CC(=O)NC(c1ccccc1)c1nc(-c2cccc(C(C)C)c2)cs1 (stereo not given),1.12%,–
O=c1cc(CN2CCN(S(=O)(=O)/C=C/c3ccccc3)CC2)c2ccc(O)cc2o1,–,10 µM (active)
Cc1c(NC(=O)C(C)(C)C)cccc1-c1nc2ccccc2s1,-1.86%,–
C=CCNC(=O)c1ccc2nc(-c3ccco3)c(-c3ccco3)nc2c1,-8.38%,–
CCc1oc(-c2ccc(OC)cc2)c(C(=O)OCCCCCO)c1C(C)OCCO (stereo not given),4.8%,–
Cc1nc(N=C(N)N)nc2c(C)cccc12,0.0945%,–
COc1ccc(Cn2ccnc2SCC(=O)NCc2ccco2)cc1,-2.28%,–
OC(c1ccccc1)c1nc(-c2cnc3ccccc3c2)cs1 (stereo not given),-21.1%,–
CN(C)CCCOc1ccc(-c2ccc3nccn3c2)cn1,-24.3%,–
CN(CCc1ccccn1)S(=O)(=O)c1ccc2c3c(cccc13)C(=O)N2,–,25.1 µM (active)
CCc1nc2ccc(C(=O)NC3CCN(Cc4ccccc4)CC3)cn2c1N(CC)CCOC,-1.6%,–
COc1ccc(C(=O)Nc2nc(-c3ccc(S(=O)(=O)N4CCOCC4)cc3)cs2)cc1,-13%,–
Cc1c(C)n(Cc2ccc(Cl)cc2)c2ccc(C(=O)NCCc3ccc(S(N)(=O)=O)cc3)cc12,–,14.1 µM (active)
Nc1nc2ncccn2c1-c1ccccc1,-16.1%,–
CC(C)C(=O)N1CCN(c2nc(-c3ccccc3)c3c(c2C#N)CC(C)(C)OC3)CC1,–,28.2 µM (active)
CCC(c1nnnn1-c1ccc2c(c1)OCCO2)N1CCN(c2ccc(C(F)(F)F)cn2)CC1 (stereo not given),-0.91%,–
COc1cccc(C2C(C(=O)Nc3ccc(C)cc3C)=C(C)Nc3c(C(=O)Nc4ccccc4)cnn32)c1 (stereo not given),-27.6%,–
CCCCOCCCNC(=O)C[C@@H]1C[C@@]2(C(=O)OCC)CCCC=C2N(CCC2=CCCCC2)C1=O,-2.99%,–
CCC(C(=O)NCc1cccnc1)n1nc(C)c2sc3ccccc3c2c1=O (stereo not given),3.56%,–

SMILES,"activity change, negative = active",Potency
COc1ccc(OCCn2ccnc2C)cc1,–,3.16 µM (active)
CCOC(=O)C1C(C)C(C(C)(C)C)N(S(=O)(=O)c2ccc(C)cc2)C1c1ccccc1 (stereo not given),0.713%,–
CC(C)(C)C1CCc2c(sc3nc(SCC(N)=O)nc(N)c23)C1 (stereo not given),-15.5%,–
CC1(C)O[C@H]2CC(=O)OCC23[C@H]2CC[C@@]4(C)[C@H](c5ccoc5)OC(=O)[C@H]5O[C@]54[C@]2(C)C(=O)C[C@@H]13 (stereo not given in full),-0.868%,–
COC(=O)[C@@]12C[C@@H](CC(=O)NCCCCc3ccccc3)C(=O)N(Cc3ccccc3)C1=CCC(C)(C)C2,-1.89%,–
CN1OC[C@@H]2CN(S(=O)(=O)c3cccc4ccccc34)[C@H](c3ccc(N4CCCCC4)cc3)C[C@@H]21,-4.18%,–
CC(C)CC1C(=O)N(Cc2cn(CC3CCCCC3)nn2)CCS(=O)(=O)N1Cc1ccc(-c2ccc(Cl)cc2)cc1 (stereo not given),-2.28%,–
CCNC(=O)N1CCN(S(=O)(=O)c2ccc3c(c2)OCCCO3)CC1,-0.0478%,–
CCc1cc(C(=O)N(CC)CC(=O)Nc2c(F)cccc2F)sc1C,-1.44%,–
CCc1nc(N2CCN(C(C)=O)CC2)c2c3c(sc2n1)CCCC3,-4.18%,–
COc1cccc(CNC(=O)c2cccnc2Sc2ccc(Cl)cc2)c1,0.0811%,–
CCCS(=O)(=O)NC(=O)C1(C)CCCN(C(=O)c2cc(C)on2)C1 (stereo not given),-2.31%,–
COc1cccc(CNc2nc(NCc3ccccc3OC)nc3ccsc23)c1,-28.5%,–
CCN(CC)C(=O)C1=C(C)N(Cc2ccc(C(C)(C)C)cc2)C(=O)C(CC(=O)NCc2cccc3ccccc23)C1 (stereo not given),-0.246%,–
C[C@H]1CN([C@@H](C)CO)C(=O)c2cc(C3=CCCCC3)cnc2O[C@@H]1CN(C)C(=O)Cc1ccccc1,-5.72%,–
Cc1nn(CC(=O)N2CCN(c3cccc(C(F)(F)F)c3)CC2)c(=O)c2cc3sccc3n12,-1.4%,–
Cc1cc(C(=O)OCC(=O)N2C(C)CCCC2C)c2ccccc2n1 (stereo not given),-1.58%,–
Oc1ccc(-c2[nH]ncc2-c2nc3ccccc3s2)c(O)c1,-25.2%,–
CC1(C)CC(=O)C2=C(C1)Nc1cc(C(=O)c3ccccc3)ccc1NC2c1ccccn1 (stereo not given),-1.17%,–
COc1ccc(OCC(=O)Nc2nnc(-c3ccco3)s2)cc1,0.126%,–
COc1cccc(NC(=O)C2(C)CCN2Cc2ccccc2Cl)c1 (stereo not given),-0.477%,–
CN(C)c1cc[n+](Cc2ccccc2)cc1,-0.0614%,–
O=C1NC[C@H](CCCCN2C[C@H](Cc3ccccc3)N(Cc3ccccc3)C(=O)C2=O)N(CCc2ccc(O)cc2)C1=O,1.04%,–
CCc1nc2c(OCCc3cccc(OC)c3)cccn2c1N(C)C(=O)c1ccc(C)cc1,-1.31%,–

SMILES,"activity change, negative = active",Potency
CCOC(=O)c1[nH]c2ccc(OC)cc2c1NC(=O)N1CCOCC1,–,25.1 µM (active)
CCN1C(=O)[C@H]2[C@@H](c3ccc(-c4ccc(OC)cc4)cc3)N[C@@](Cc3ccccc3)(C(=O)OC)[C@H]2C1=O,1.06%,–
COC(=O)[C@]12CCCCC=C1N(Cc1ccc3c(c1)OCO3)C(=O)[C@H](CC(=O)N1CCOCC1)C2,2.24%,–
Cc1ccc(C(=O)NC(=S)NCCN2CCOCC2)cc1,–,28.2 µM (active)
CCN(CC)c1ncnc2c1ncn2[C@H]1CN(Cc2cccs2)C[C@@H](CO)O1,1.98%,–
Nc1ccc(-c2nnc(-c3ccc(-c4ccccc4)cc3)o2)cc1,–,31.6 µM (active)
COc1ccc(NC(=O)CN2CCN(S(=O)(=O)c3ccc(F)cc3)CC2)cc1Cl,3.19%,–
COc1ccccc1N1CCN(CCCCOc2ccc(F)cc2)CC1,0.387%,–
COc1cc(F)ccc1-c1cc(C(=O)NCC2CCCCC2)[nH]n1,-1.75%,–
O=c1[nH]cnc2c1c(-c1ccccc1)cn2-c1ccc(F)cc1,-3.07%,–
O=C(NC(c1ccc(Cl)cc1)c1cnccn1)C1CCN(Cc2ccc(Cl)cc2)CC1 (stereo not given),0.881%,–
CCOc1cc(C2C(C(=O)OC)=CN(C3CCCC3)C=C2C(=O)OC)cc(Br)c1O,–,31.6 µM (active)
O=C(C[C@H]1C[C@H]2c3cc(NS(=O)(=O)c4ccc(F)cc4)ccc3O[C@H]2[C@H](CO)O1)NCc1cc(F)ccc1F,-1.88%,–
COC(=O)[C@]12CCCCC=C1N(Cc1cccc3ccccc13)C(=O)[C@H](CC(=O)N1CCOCC1)C2,-2.63%,–
CCOc1ccc(NC(=O)N(CCC(C)C)C(C)c2ccco2)cc1 (stereo not given),–,28.2 µM (active)
COC(=O)c1cc(OC)c(OC)cc1NC(=O)C1CCCO1 (stereo not given),–,20 µM (active)
CCOC(=O)COc1cc(OCC(=O)OCC)c2c(=O)cc(-c3ccccc3)oc2c1,–,28.2 µM (active)
COc1cccc(/C=N/NC(=O)CNC(=O)c2ccc(S(=O)(=O)N3CCOCC3)cc2)c1OC,–,31.6 µM (active)
Cc1ccc(C=O)cc1Cl,0.201%,–
CN(CC(=O)NCCc1ccccn1)S(=O)(=O)c1ccc(Cl)cc1,-0.111%,–
CC(C)(C(=O)N1CCC1(C)C(=O)NS(=O)(=O)c1ccc(Br)cc1)c1ccccc1 (stereo not given),0.843%,–
NS(=O)(=O)c1ccc(CCNC(=O)c2ccc(Cl)c(S(=O)(=O)N3CCCCCC3)c2)cc1,-3.6%,–
COC(=O)c1sccc1NC(=O)CCC1CCCC1,-1.1%,–
CC(C)c1cccc(-c2csc(C(O)c3ccccc3)n2)c1 (stereo not given),-2.46%,–

SMILES,"activity change, negative = active",Potency
O=C(COc1ccccc1C(=O)Nc1ccccc1)Nc1cccc(F)c1,-3.07%,–
Cc1cc2[nH]ncc2cc1NC(=S)NC(=O)c1ccccc1,8.42%,–
CCc1cc(C(N)=O)c(NC(=O)c2ccc(OC)cc2)s1,0.183%,–
Cc1ccccc1CN1C(=O)CSCC1(C)C(=O)Nc1c(C)cccc1C (stereo not given),3.88%,–
S=C(NCCc1ccccc1)NCc1ccccc1Cl,-1.72%,–
CCCNc1ncnc2c1c(-c1ccccc1)cn2-c1ccc(OCC)cc1,–,25.1 µM (active)
CC1(C(=O)NS(=O)(=O)c2cccc(F)c2)CCN1C(=O)c1cccc2ccccc12 (stereo not given),-1.17%,–
Cc1nn(Cc2ccccc2)c(Cl)c1C(=O)OC1CCOC1=O (stereo not given),0.992%,–
Cc1nc2c(OCC(=O)C(C)(C)C)cccn2c1N(C)Cc1cccs1,-7.89%,–
Cc1cc(=O)oc2cc(NC(=O)C(C)Oc3ccccc3)ccc12 (stereo not given),–,28.2 µM (active)
CCOC(=O)c1c(NC(=O)COc2cc(C)ccc2C(C)C)sc(C)c1C,-8.6%,–
CCC(C)Nc1oc(-c2ccc(COc3ccc(Cl)cc3)o2)nc1C#N (stereo not given),–,28.2 µM (active)
N#Cc1ccc[n+](CC(=O)c2ccc(F)cc2)c1,0.138%,–
CC(C)(C)c1nc(NCC2CCCO2)c2nnn(Cc3ccccc3)c2n1 (stereo not given),-0.0891%,–
CCOc1ccc(NS(=O)(=O)c2ccc(C(=O)NC3CCN(Cc4ccccc4)CC3)cc2)cc1,–,28.2 µM (active)
COc1ccc(CNC(=O)c2ccc3c(O)c(S(=O)(=O)c4ccccc4)c(=O)[nH]c3c2)cc1,-27%,–
Cc1ccc2oc(=O)ccc2c1,-7.73%,–
CCN(CC)S(=O)(=O)c1ccc(NC(=O)CN(c2cccc(F)c2)S(C)(=O)=O)cc1,-3.47%,–
CCNC(=O)C1CCCN(C(=O)c2ccc(OC)cc2OC)CC1 (stereo not given),1.83%,–
Cc1cc(OCCCN2CCN(Cc3ccccc3)CC2)ccc1[N+](=O)[O-],2.82%,–
CCOC(=O)N1CCN(CCC(=O)Nc2cc(OC)ccc2OC)CC1,-4.91%,–
CC(C)NC(=O)C1(C)CCCCCN1C(=O)c1ccc(-c2ccccc2)cc1 (stereo not given),-0.591%,–
COc1ccc(Br)c(Cn2c(C)c(C(=O)NCc3cccs3)sc2=O)c1,1.44%,–
